# Experimental data taken from PubChem BioAssay (NCATS).
# Values joined by “and” are separate entries in the source; they are usually repeats but may differ in a detail not shown here. Identical values can stand only once. Records with an inconclusive call do not appear. Active and inactive are the calls of the source. The call rests on the fitted dose curve; in most records, active means well fitted activation curve with a large enough effect; inconclusive means small, poorly fitted or top-dose-only effect; inactive means no such curve, though single readings can be large or run the other way.
# Molecular target: Cellular tumor antigen p53 (Homo sapiens) (UniProt P04637)
# Assay: Primary qHTS for small molecule compounds that upregulate eGFP-tagged delta133p53alpha (in N-terminal) cells. (AID 2060322); further: nearly all actives have a fitted effect of over 75% in size;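 on activation: cells pre-induced with doxycycline then dosed without doxycycline; series mostly up to about 56 µM; 0% = DMSO vehicle and 100% = reference activator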
# Settings: NCI-H358 eGFP-delta133p53alpha fluorescence, 24 h; activation: stronger effect = higher value
# Outline: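 NCI-H358 cells pre-induced 24 h with 10 ng/ml doxycycline for eGFP-delta133p53alpha, plated dox-free and exposed 24 h at 37C to titrated compounds. Fixed, Hoechst-stained; gated GFP peak intensity by laser scanning cytometry, normalized to DMSO (0%) and 57.5 uM 5-azacytidine (100%).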
# Potency means the concentration at half of the fitted maximal effect.
# Cellular tumor antigen p53 (Homo sapiens), sequence (P04637 whole entry, looked up): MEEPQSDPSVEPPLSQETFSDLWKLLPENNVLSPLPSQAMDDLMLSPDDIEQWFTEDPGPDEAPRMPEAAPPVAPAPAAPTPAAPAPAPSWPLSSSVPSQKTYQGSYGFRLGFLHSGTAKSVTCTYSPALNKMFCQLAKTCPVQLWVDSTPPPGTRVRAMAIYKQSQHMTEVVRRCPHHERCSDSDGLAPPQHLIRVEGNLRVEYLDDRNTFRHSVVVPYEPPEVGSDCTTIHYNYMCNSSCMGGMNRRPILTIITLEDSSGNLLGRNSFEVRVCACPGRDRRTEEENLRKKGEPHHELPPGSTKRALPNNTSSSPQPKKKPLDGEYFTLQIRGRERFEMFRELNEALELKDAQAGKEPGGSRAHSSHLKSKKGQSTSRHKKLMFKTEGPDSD
Structure (SMILES),activation,Potency
CCCOC(=O)c1cncn1C(C)c1ccccc1 (stereo not drawn),17.5% (inactive),–
Cc1nnc2n1-c1sc(CCC(=O)N3CCOCC3)cc1C(c1ccccc1Cl)=NC2,-12.6% (inactive),–
ClCc1cccc(Cl)c1,5.02% (inactive),–
CN(C)C(=O)Oc1cc(OC(=O)N(C)C)cc(C(O)CNC(C)(C)C)c1 (stereo not drawn),-17.6% (inactive),–
CCOP(=S)(OCC)Oc1cc(C)nc(C(C)C)n1,-8.37% (inactive),–
ClCCN1CCCC1,4.18% (inactive),–
C=C[C@@H]1CN2CCC1C[C@@H]2[C@@H](O)c1ccnc2ccccc12 (stereo partly drawn),-22.8% (inactive),–
CC(O)=C(C#N)C(=O)Nc1cc(Br)ccc1Br,1.6% (inactive),–
C[C@]12COC(=O)C[C@@H]1CC[C@@H]1[C@H]2CC[C@@]2(C)[C@H]1CC[C@]2(C)O,-15.3% (inactive),–
COP(=S)(OC)SCN1C(=O)c2ccccc2C1=O,–,21.9 µM (active)
CC(C)(C)CC(C)(C)c1ccc(O)cc1,–,28.2 µM (active) and 30.9 µM (active)
CCOC(=O)c1cncn1[C@H](C)c1ccccc1,-12.5% (inactive),–
CNC(C)Cc1ccc2c(c1)OCO2 (stereo not drawn),17.5% (inactive),–
O=[N+]([O-])O[C@H]1CO[C@H]2[C@@H]1OC[C@H]2O[N+](=O)[O-],34.5% (inactive),–
C1CN2CCC1CC2,-19.2% (inactive),–
CCc1ccc(C2CCNCC2)cc1,20.9% (inactive),–
C[C@H]([C@H](O)CCC(C)(C)O)[C@H]1CC[C@@]2(O)C3=CC(=O)[C@@H]4C[C@@H](O)[C@@H](O)C[C@]4(C)[C@@H]3CC[C@]12C,-1.72% (inactive),–
COP(=S)(OC)Oc1ccc(SC)c(C)c1,-15.9% (inactive),–
Clc1cccc(N2CCNCC2)c1,17.5% (inactive),–

Structure (SMILES),activation,Potency
CN1CC[C@]23c4c5ccc(O)c4O[C@H]2[C@@H](O)CC[C@H]3[C@H]1C5,14.1% (inactive),–
CO[C@H]1CCC(O[C@H]2C[C@H]([C@]3(C)CC[C@]4(C[C@H](O)[C@@H](C)[C@@H]([C@@H](C)C=C(C)C(=O)[C@H](C)C[C@H](C)C(=O)O)O4)O3)O[C@]3(O[C@@H]([C@H]4O[C@@](O)(CO)[C@H](C)C[C@H]4C)C[C@H]3C)[C@H]2C)O[C@H]1C (stereo partly drawn),20.4% (inactive),–
CC(C)Oc1cccc(NC(=O)c2ccccc2C(F)(F)F)c1,-17.6% (inactive),–
Clc1ccc(CO/N=C(\Cn2ccnc2)c2ccc(Cl)cc2Cl)c(Cl)c1,-8.37% (inactive),–
CN1C[C@@H](NS(=O)(=O)N(C)C)C[C@@H]2c3cccc4c3c(cn4C)C[C@H]21,14.1% (inactive),–
CC1=C2C[C@@H]3[C@@H](CC=C4C[C@@H](O)CC[C@@]43C)[C@@H]2CC[C@]12O[C@H]1C[C@H](C)CN[C@H]1[C@H]2C,14% (inactive),–
CCOC(=O)C1(c2ccccc2)CCN(CCc2ccc(N)cc2)CC1,-6.69% (inactive),–
Clc1ccc(COC(Cn2ccnc2)c2ccc(Cl)cc2Cl)cc1 (stereo not drawn),24.3% (inactive) and 15.7% (inactive),–
CCOP(=S)(OCC)O/N=C(\C#N)c1ccccc1,-18.6% (inactive),–
CCS(=O)(=O)C(C)(C)S(=O)(=O)CC,-5.86% (inactive),–
C[C@]12CC[C@H]3[C@@H](CCC4=CC(=O)CC[C@@]43C)[C@@H]1CC[C@@H]2C(=O)O,1.69% (inactive),–
CN(C)CCN(C)CCc1ccc(Cl)c(Cl)c1,12% (inactive),–
CCN1CCCC1CNC(=O)C(O)(c1ccccc1)c1ccccc1 (stereo not drawn),-15.1% (inactive),–
CC(Cc1ccccc1)N(C)Cc1ccco1 (stereo not drawn),-11.7% (inactive),–
COc1cc(C[C@@H](C)N)c(OC)cc1Br,-17.5% (inactive),–
Cc1c(Cl)c(=O)oc2cc(OP(=O)(OCCCl)OCCCl)ccc12,-15.9% (inactive),–
Cc1c(C(=O)c2cccc3ccccc23)c2cccc3c2n1[C@H](CN1CCOCC1)CO3,12.1% (inactive),–
CC(C)NCC(O)c1ccc(N)c(C#N)c1 (stereo not drawn),1.69% (inactive),–
c1ccc(CCCN2CCN(CCOC(c3ccccc3)c3ccccc3)CC2)cc1,1.41% (inactive) and -30.2% (inactive),–
